Measurements from publication PMC7862700, “An all-to-all approach to the identification of sequence-specific readers for epigenetic DNA modifications on cytosine”.

Tests used:
Experiment in all cases: DAPPL (digital affinity profiling via proximity ligation, sequencing); 10 mM Tris-HCl pH 7.5, 50 mM NaCl, 1 mM DTT, 4% glycerol, room temperature, 30 min; GST-TFs on glutathione beads, 16-mer random dsDNA library, 0.1% formaldehyde crosslink after washing; high values mean tight binding
Conditions in all cases: protein: recombinant; tags: N-terminal GST; dsDNA, one strand shown
FLI1 = target: T1, FLI1 (Homo sapiens, UniProt Q01543 1-452)
T1 sequence: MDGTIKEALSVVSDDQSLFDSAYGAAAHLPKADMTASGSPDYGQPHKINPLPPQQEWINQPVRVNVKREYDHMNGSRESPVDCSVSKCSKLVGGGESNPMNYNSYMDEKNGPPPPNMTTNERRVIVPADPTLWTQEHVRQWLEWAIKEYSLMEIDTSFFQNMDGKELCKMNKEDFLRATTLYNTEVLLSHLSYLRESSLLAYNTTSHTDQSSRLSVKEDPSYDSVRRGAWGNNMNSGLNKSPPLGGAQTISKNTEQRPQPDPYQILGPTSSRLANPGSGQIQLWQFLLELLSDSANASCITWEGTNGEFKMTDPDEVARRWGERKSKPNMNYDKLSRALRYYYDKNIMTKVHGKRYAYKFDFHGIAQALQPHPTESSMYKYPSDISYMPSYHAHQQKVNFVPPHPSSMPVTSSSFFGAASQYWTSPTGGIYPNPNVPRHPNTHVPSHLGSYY
Outline: (§1)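 Each value of binding signal is a hexamer's read frequency for a factor divided by the same hexamer's frequency in the tag-only sample. Barcoded, bead-captured GST fusions of human transcription factors made in yeast were pooled with that sample and incubated with 200 nmole of a random double-stranded 16-mer DNA library in Tris/NaCl/DTT/glycerol buffer at room temperature for 30 min. Washing, 0.1% formaldehyde crosslinking, proximity ligation, PCR and Illumina NextSeq500 sequencing followed.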

ELK1 = target: T2, ELK1 (Homo sapiens, UniProt P19419 1-428)
T2 sequence: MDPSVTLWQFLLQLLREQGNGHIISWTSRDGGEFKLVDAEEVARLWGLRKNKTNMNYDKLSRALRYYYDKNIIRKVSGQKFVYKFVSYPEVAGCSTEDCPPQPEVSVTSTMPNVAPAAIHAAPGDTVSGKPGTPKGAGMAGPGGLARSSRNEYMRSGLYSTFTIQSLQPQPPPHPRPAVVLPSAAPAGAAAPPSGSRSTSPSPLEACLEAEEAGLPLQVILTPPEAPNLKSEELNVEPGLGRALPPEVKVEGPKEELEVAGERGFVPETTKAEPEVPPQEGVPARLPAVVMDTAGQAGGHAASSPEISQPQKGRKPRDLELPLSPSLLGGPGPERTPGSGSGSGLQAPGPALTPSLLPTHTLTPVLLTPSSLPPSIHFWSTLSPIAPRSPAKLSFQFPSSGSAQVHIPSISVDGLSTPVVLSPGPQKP
Outline: as §1

GABPA = target: T3, GABPA (Homo sapiens, UniProt Q06546 1-454)
T3 sequence: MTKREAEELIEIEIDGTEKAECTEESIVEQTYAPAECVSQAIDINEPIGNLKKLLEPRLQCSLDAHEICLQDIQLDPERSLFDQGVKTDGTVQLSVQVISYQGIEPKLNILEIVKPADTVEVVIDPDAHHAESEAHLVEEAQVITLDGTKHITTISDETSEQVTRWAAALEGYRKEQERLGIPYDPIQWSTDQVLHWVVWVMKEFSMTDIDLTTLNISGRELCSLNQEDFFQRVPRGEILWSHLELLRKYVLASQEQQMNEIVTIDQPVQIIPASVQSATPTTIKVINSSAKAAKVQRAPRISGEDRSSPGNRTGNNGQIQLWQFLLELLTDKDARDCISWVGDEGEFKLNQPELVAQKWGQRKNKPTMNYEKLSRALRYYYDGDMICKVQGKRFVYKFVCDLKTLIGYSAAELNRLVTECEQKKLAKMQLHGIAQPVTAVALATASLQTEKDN
Outline: as §1

ERG = target: T4, ERG (Homo sapiens, UniProt P11308 1-479)
T4 sequence: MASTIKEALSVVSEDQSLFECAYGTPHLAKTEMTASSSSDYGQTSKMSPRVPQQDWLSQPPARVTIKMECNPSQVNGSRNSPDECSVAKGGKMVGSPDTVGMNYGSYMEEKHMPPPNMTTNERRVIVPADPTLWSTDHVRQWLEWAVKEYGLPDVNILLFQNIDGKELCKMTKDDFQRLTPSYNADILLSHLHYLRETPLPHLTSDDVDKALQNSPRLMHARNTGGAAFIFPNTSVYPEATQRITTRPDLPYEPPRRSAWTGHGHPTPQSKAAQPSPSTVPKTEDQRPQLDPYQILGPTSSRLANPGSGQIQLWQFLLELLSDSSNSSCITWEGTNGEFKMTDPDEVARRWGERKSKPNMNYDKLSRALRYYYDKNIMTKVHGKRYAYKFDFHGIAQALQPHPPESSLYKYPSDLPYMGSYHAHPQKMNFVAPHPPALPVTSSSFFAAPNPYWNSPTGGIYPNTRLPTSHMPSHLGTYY
Outline: as §1

ELF1 = ELF1 (Homo sapiens, UniProt P32519 1-619)
Outline: as §1

EHF = target: T5, EHF (Homo sapiens, UniProt Q9NZC4 1-300)
T5 sequence: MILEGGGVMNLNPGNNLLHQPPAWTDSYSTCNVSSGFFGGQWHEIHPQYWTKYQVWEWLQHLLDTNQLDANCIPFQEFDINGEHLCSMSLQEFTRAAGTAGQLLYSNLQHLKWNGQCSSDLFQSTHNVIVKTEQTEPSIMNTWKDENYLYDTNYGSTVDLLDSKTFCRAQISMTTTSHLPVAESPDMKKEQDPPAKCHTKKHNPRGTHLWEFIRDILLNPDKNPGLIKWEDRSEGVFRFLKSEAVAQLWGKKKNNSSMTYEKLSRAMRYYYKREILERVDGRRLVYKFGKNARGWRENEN
Outline: as §1

SPI1 = SPI1 (Homo sapiens, UniProt P17947 1-270)
Outline: as §1

SPIB = SPIB (Homo sapiens, UniProt Q01892 1-262)
Outline: as §1

ELK3 = target: T6, ELK3 (Homo sapiens, UniProt P41970 1-407)
T6 sequence: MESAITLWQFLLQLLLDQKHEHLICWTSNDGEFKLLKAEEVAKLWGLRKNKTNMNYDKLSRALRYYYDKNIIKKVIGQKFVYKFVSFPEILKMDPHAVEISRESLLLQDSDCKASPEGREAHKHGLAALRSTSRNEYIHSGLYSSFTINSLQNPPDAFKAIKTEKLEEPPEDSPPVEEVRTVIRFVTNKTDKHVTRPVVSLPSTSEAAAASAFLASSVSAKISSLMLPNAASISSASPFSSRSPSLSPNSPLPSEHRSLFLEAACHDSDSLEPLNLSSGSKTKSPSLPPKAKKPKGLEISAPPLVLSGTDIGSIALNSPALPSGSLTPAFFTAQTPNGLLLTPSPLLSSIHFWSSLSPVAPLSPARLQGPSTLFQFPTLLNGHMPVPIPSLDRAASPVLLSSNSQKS
Outline: as §1

FEV = target: T7, FEV (Homo sapiens, UniProt Q99581 1-238)
T7 sequence: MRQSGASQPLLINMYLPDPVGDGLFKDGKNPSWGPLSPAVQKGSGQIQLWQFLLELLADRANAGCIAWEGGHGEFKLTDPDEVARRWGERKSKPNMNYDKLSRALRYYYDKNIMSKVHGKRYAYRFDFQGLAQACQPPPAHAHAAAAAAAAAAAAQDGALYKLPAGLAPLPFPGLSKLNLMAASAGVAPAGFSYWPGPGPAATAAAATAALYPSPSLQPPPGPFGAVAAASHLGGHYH
Outline: as §1

ETV5 = ETV5 (Homo sapiens, UniProt P41161 1-510)
Outline: as §1

SPIC = target: T8, SPIC (Homo sapiens, UniProt Q8N5J4 1-248)
T8 sequence: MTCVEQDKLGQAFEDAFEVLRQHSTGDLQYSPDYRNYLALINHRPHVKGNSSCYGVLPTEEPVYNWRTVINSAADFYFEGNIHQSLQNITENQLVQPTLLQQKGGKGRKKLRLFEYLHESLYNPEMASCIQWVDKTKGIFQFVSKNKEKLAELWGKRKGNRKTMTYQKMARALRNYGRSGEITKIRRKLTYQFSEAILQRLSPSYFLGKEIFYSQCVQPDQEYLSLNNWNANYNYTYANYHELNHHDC
Outline: as §1

ELF4 = ELF4 (Homo sapiens, UniProt Q99607 1-663)
Outline: as §1

ELK4 = target: T9, ELK4 (Homo sapiens, UniProt P28324-2 1-405)
T9 sequence: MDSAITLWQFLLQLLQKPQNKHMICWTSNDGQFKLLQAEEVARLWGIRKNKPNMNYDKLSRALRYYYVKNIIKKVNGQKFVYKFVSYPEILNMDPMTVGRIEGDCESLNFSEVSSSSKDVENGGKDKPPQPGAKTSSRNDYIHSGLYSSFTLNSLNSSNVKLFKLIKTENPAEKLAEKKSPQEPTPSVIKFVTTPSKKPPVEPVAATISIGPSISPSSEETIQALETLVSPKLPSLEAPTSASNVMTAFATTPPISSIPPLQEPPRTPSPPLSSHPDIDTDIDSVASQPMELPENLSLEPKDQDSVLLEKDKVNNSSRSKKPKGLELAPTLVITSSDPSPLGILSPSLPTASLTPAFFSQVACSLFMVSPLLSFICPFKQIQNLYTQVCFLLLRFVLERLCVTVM
Outline: as §1

ETV2 = target: T10, ETV2 (Homo sapiens, UniProt O00321 1-342)
T10 sequence: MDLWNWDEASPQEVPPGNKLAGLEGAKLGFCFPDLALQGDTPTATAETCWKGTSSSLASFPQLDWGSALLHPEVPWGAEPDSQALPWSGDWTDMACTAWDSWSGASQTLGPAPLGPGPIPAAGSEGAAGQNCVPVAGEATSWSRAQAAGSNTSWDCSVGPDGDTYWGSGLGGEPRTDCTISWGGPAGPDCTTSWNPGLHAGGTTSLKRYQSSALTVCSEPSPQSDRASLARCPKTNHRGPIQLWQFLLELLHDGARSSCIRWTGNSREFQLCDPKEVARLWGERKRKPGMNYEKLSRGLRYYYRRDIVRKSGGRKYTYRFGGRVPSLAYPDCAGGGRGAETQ
Outline: as §1

ELF3 = target: T11, ELF3 (Homo sapiens, UniProt P78545 1-371)
T11 sequence: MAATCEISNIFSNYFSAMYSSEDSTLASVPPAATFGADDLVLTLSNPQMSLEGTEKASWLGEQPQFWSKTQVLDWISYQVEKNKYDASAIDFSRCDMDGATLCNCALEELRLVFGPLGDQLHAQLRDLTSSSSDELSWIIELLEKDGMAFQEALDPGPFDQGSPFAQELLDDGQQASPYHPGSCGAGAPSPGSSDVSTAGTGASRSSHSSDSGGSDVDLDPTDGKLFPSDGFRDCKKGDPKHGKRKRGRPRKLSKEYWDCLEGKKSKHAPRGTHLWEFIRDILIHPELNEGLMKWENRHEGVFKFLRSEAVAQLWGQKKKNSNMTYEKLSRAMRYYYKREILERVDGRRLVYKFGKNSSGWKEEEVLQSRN
Outline: as §1

ETV1 = ETV1 (Homo sapiens, UniProt P50549 1-477)
Outline: as §1

CRX = CRX (Homo sapiens, UniProt O43186 1-299)
Outline: as §1

SPIB, sequence (Q01892 whole entry): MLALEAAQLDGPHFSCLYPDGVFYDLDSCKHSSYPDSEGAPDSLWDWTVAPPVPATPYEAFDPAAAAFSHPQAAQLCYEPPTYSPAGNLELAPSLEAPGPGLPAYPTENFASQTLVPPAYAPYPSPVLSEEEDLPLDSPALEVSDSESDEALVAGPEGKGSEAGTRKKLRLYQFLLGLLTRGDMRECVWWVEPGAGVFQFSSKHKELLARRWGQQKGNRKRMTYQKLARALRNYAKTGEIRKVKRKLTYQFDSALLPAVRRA
ETV1, sequence (P50549 whole entry): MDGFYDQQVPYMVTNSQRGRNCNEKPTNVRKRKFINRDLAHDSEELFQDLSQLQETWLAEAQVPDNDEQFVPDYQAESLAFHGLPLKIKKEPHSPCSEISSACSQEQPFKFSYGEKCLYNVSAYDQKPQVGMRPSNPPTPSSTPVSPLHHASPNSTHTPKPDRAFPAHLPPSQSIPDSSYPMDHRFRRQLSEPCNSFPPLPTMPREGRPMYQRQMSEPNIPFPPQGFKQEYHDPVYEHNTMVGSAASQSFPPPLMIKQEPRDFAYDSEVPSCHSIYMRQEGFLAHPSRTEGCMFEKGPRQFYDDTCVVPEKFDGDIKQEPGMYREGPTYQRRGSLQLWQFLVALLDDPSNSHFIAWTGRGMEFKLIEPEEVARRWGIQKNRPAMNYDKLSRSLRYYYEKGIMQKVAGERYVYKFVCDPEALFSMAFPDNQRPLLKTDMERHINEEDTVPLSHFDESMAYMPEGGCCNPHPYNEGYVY
ETV5, sequence (P41161 whole entry): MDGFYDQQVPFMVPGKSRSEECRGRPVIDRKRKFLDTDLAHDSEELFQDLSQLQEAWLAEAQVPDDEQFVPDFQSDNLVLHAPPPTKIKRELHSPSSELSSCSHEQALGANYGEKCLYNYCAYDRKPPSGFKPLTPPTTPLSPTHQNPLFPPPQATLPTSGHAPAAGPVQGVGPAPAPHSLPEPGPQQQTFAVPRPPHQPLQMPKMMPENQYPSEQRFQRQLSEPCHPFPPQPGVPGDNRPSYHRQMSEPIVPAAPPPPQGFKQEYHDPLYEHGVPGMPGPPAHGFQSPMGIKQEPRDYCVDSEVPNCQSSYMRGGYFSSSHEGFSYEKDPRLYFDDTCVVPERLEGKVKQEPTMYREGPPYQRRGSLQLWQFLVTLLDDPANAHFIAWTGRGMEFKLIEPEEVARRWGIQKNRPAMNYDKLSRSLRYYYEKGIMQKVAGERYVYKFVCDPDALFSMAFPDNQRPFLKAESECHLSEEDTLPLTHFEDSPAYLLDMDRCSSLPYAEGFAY
ELF1, sequence (P32519 whole entry): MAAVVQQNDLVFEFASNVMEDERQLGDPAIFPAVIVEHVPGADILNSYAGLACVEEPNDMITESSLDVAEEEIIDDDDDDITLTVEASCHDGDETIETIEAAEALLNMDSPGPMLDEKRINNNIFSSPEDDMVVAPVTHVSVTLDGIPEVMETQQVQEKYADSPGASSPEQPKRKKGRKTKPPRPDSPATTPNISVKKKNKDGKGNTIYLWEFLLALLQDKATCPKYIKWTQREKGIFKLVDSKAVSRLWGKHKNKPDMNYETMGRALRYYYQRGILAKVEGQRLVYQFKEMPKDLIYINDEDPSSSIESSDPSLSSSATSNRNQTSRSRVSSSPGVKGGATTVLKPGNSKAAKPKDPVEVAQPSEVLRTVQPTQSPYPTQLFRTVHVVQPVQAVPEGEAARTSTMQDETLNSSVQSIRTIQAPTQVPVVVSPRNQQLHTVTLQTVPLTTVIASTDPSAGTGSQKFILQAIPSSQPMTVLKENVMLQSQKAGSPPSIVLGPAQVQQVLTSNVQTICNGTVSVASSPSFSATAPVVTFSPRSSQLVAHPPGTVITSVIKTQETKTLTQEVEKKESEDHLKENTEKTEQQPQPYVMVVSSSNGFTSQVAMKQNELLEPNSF
ELF4, sequence (Q99607 whole entry): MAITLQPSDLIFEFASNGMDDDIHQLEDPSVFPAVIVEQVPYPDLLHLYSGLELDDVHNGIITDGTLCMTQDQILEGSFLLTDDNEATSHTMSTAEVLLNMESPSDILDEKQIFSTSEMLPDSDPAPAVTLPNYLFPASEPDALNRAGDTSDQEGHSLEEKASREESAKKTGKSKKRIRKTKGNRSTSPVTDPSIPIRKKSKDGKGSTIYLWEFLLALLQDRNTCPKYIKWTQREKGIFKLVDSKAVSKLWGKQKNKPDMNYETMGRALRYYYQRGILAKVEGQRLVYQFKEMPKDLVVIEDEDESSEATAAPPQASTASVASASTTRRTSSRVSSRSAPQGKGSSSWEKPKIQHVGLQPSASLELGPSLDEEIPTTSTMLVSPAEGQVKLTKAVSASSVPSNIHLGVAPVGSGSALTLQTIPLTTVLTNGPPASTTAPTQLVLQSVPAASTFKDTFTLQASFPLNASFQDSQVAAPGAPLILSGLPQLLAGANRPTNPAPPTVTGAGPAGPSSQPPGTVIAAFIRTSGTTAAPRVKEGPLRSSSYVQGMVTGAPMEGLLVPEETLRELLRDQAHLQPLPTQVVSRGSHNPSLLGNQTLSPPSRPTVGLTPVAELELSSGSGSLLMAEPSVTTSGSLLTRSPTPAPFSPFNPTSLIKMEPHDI
CRX, sequence (O43186 whole entry): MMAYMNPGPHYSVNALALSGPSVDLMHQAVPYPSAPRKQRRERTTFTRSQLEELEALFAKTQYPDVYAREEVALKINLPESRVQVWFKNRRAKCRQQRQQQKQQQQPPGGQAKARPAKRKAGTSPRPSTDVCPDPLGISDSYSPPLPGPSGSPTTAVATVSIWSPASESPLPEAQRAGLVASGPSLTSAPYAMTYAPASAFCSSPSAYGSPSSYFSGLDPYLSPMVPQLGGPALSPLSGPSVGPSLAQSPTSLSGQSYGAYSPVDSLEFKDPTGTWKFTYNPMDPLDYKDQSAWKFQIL

| Sequence | binding signal (FLI1) | binding signal (ELK1) | binding signal (GABPA) | binding signal (ERG) | binding signal (ELF1) | binding signal (EHF) | binding signal (SPI1) | binding signal (SPIB) | binding signal (ELK3) | binding signal (FEV) | binding signal (ETV5) | binding signal (SPIC) | binding signal (ELF4) | binding signal (ELK4) | binding signal (ETV2) | binding signal (ELF3) | binding signal (ETV1) | binding signal (CRX) |
| --- | --- | --- | --- | --- | --- | --- | --- | --- | --- | --- | --- | --- | --- | --- | --- | --- | --- | --- |
| CCCAAC | 1.13 fold enrichment (6-mer frequency, TF over GST control) | 1.14 fold enrichment (6-mer frequency, TF over GST control) | 1.09 fold enrichment (6-mer frequency, TF over GST control) | 1.15 fold enrichment (6-mer frequency, TF over GST control) | 1.13 fold enrichment (6-mer frequency, TF over GST control) | 1.16 fold enrichment (6-mer frequency, TF over GST control) | 1.07 fold enrichment (6-mer frequency, TF over GST control) | 1.11 fold enrichment (6-mer frequency, TF over GST control) | 1.02 fold enrichment (6-mer frequency, TF over GST control) | 1.17 fold enrichment (6-mer frequency, TF over GST control) | 1.11 fold enrichment (6-mer frequency, TF over GST control) | 1.17 fold enrichment (6-mer frequency, TF over GST control) | 1.22 fold enrichment (6-mer frequency, TF over GST control) | 1.18 fold enrichment (6-mer frequency, TF over GST control) | 1.03 fold enrichment (6-mer frequency, TF over GST control) | 1.17 fold enrichment (6-mer frequency, TF over GST control) | 1.13 fold enrichment (6-mer frequency, TF over GST control) | – |
| TGTTGA | 1.15 fold enrichment (6-mer frequency, TF over GST control) | 1.08 fold enrichment (6-mer frequency, TF over GST control) | 1.16 fold enrichment (6-mer frequency, TF over GST control) | 1.08 fold enrichment (6-mer frequency, TF over GST control) | 1.16 fold enrichment (6-mer frequency, TF over GST control) | 1.07 fold enrichment (6-mer frequency, TF over GST control) | 1.11 fold enrichment (6-mer frequency, TF over GST control) | 1.09 fold enrichment (6-mer frequency, TF over GST control) | – | 1.07 fold enrichment (6-mer frequency, TF over GST control) | 1.07 fold enrichment (6-mer frequency, TF over GST control) | 1.15 fold enrichment (6-mer frequency, TF over GST control) | 1.1 fold enrichment (6-mer frequency, TF over GST control) | 1.16 fold enrichment (6-mer frequency, TF over GST control) | 1.12 fold enrichment (6-mer frequency, TF over GST control) | 1.09 fold enrichment (6-mer frequency, TF over GST control) | 1.07 fold enrichment (6-mer frequency, TF over GST control) | 1.02 fold enrichment (6-mer frequency, TF over GST control) |
